Screening data from PubChem.
Hits are enriched below; roughly 7.7% of the tested compounds scored in any of these assays.
HCMV antiviral: blocks human cytomegalovirus replication. HFF cells, HCMV-luciferase reporter, 72 h; hits give low values. activity change, negative = inhibition, % at 57.5 µM. hit rate 4.5% among 410,000. AID 1259415; in the data active = activity change below about -60%; inconclusive = no clear call, values can overlap the other calls; inactive = above about -39%
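Inhibition of viral replication was scored as loss of reporter luminescence in HFFs infected with HCMV-luciferase (MOI 1 PFU/cell) for 72 h; compounds tested at 2 doses, normalized to buffer and Salinomycin controls.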
RE007 growth inh: less growth of the S. pombe RE007 Vpr strain | hit rate 0.21% among 360,000 | S. pombe RE007 Vpr strain, BacTiter-Glo ATP luminescence, 24 h | Potency, µM (titrated, usually from 92.2 µM), for the others: at the top dose activity change, negative = less growth, usual class: inhibitors; active = well fitted falling curve with a large enough effect; inconclusive = small, poorly fitted or top-dose-only effect; inactive = no such curve, though single readings can be large or run the other way; note: potency is the fitted concentration of half-maximal effect; nearly all actives have a fitted effect of over 50% in size
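Fission yeast strain RE007, carrying one chromosomally integrated HIV-1 vpr copy, was seeded at OD 0.01 in PMG+AL medium with 23 nL pinned compound. After 24 h at 30 °C and 99% humidity, viability was read by BacTiter-Glo luminescence.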
Tb PYK inh: inhibitors of Trypanosoma brucei pyruvate kinase | hit rate 0.12% among 410,000 | Potency, µM (doses to about 76.8 µM), inactives show top-dose activity, negative = inhibition, hits mostly inhibitors | Q57TT1 | TbPYK enzyme, Kinase-Glo Plus ATP luminescence, 45 min; note: potency is the fitted concentration of half-maximal effect; nearly all actives have a fitted effect of over 50% in size
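ADP (130 uM final) triggers the TbPYK reaction after compound addition; incubation is 45 min at room temperature. Kinase-Glo Plus is then added and luminescence imaged. Normalized data are fitted to concentration-effect curves.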
FMDV antiviral: antivirals against foot and mouth disease virus; Potency, µM (series often up to 57.9 µM), for the others: at the highest dose activity change, negative = inhibition, most hits filed as inhibitors; FMDV antiviral cell-based qHTS; hit rate 1.2% among 410,000; AID 1159524; calls by dose curve; tested in HEK293T cells; note: read-out not given here; potency is the fitted concentration of half-maximal effect; nearly all actives have a fitted effect of over 45% in size
Sm TGR inh: blocks Schistosoma mansoni thioredoxin glutathione reductase. Potency, µM (top dose mostly 114 µM), for inactives: at the highest dose activity change, negative = inhibition, hits mostly inhibitors. Q962Y6. AID 485364. purified TGR, DTNB reduction, TNB absorbance 405 nm. hit rate 3% among 360,000; note: potency is the fitted concentration of half-maximal effect; nearly all actives have a fitted effect of over 60% in size
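TGR 20 nM + NADPH 100 uM (dispensed conc.), cpd preinc 15 min RT; start with NADPH (500 uM addition) then DTNB (15 mM addition). Kinetic TNB absorbance, 405 nm filter. Four-parameter Hill fit across titration.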
FBPA Giardia inh: inhibitors of Giardia lamblia fructose-1,6-bisphosphate aldolase. hit rate 0.71% among 290,000. purified Giardia FBPA. Potency, µM (doses to about 59.6 µM), for the others: at the top dose activity, negative = inhibition, hits mostly inhibitors. A8B2U2; note: potency is the fitted concentration of half-maximal effect; nearly all actives have a fitted effect of over 55% in size
Target sequence (A8B2U2 whole entry, looked up): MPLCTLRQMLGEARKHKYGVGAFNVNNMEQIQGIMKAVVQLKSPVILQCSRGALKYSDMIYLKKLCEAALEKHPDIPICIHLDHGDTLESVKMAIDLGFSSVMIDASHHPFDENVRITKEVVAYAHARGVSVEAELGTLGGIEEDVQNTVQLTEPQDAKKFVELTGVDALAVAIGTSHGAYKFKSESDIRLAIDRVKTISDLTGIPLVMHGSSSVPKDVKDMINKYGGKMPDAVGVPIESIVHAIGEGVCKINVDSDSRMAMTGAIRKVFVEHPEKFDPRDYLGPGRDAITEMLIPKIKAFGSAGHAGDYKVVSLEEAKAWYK
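Giardia FBPA (40 nM reagent) was preincubated 10 min at RT with compound (up to 57.5 uM final), then substrate plus GAPDH/TPI/NAD/arsenate coupling system with diaphorase/resazurin was added; resorufin fluorescence (525/598 nm) was read after 20 min.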
An asterisk follows results filed as active; ? = inconclusive; / = no result shown; [ ] = dose if it differs, or a comment. Unless noted, calls come from the whole dose curve; as a rule, active = well fitted curve in the direction sought with a large enough effect; inconclusive = small, poorly fitted or top-dose-only effect, or another doubt; inactive = no such curve, though single readings can be large; an effect the other way counts as inactive or inconclusive. % is set by controls: 0 for no effect and ±100 for the full control effect.

SMILES | HCMV antiviral | RE007 growth inh | Tb PYK inh | FMDV antiviral | Sm TGR inh | FBPA Giardia inh
CCCCC(=O)NC1(C(F)(F)F)C(=O)Nc2c1c(=O)[nH]c(=O)n2-c1ccc(C)c(C)c1 (stereo unspecified) | 1 | / | -9% | 0% | 1% | /
Clc1nc(CN2CCCCC2)nc2sc3c(c12)CCC3 | 9 | -14% | 3% | -15% | 22µM* | 0%
Cc1ncc2c(c1CNC(=O)/C=C/c1cccs1)CCN(C(=O)C1CCCO1)C2 (stereo unspecified) | / | / | / | -16% | / | /
Cc1nn(-c2cccc(Cl)c2)c2nc(-c3ccco3)cc(C(=O)O)c12 | 3 | 12% | 0% | -13% | 16µM* | ?
O=S(=O)(Nc1ccc2c3c(cccc13)CC2)c1ccccc1 | ? | -4% | 1% | 56% | / | /
O=C(NCc1ccco1)c1ccc(Cn2c(SCc3ccc(F)cc3)nc3cccnc32)cc1 | -22 | / | 0% | 6% | ? | /
O=C(NCCS(=O)(=O)N1CCN(c2ccccc2)CC1)C12CC3CC(CC(C3)C1)C2 | ? | -21% | 1% | ? | / | /
COc1ccc(C2C=C(c3ccccc3)Nc3nc(CCCO)nn32)cc1 (stereo unspecified) | 11 | -18% | -9% | 4% | 25µM* | -9%
COc1cc(OC)c(NC(=O)CCc2c(C)nc3c4c(C)cc(C)nc4nn3c2C)cc1Cl | 4 | / | -5% | 5% | -16% | /
C=C1/C(=C/C=C2\CCCC3(C)[C@@H]([C@H](C)/C=C/C=C/C(O)(CC)CC)CC[C@@H]23)C[C@@H](O)C[C@@H]1O (stereo partly specified) | / | / | -1% | / | / | /
Cc1ccc(-n2nc(C)c(NC(=O)CCl)c2C)cc1C | -103* | -2% | -1% | -19% | 22µM* | 4%
CCOc1ccc(-n2c(=O)c3ccccc3c3ccccc3c2=O)cc1 | 56 | -3% | 0% | ? | 5% | -13%
COc1ccc(CNS(=O)(=O)c2cc3c(cc2Cl)N(C(C)=O)CCO3)cc1 | 42 | / | 3% | 57% | -6% | /
C[C@@]12C(=O)Nc3ccc(F)cc3C(=O)N1[C@H]1c3cc(Br)ccc3OC[C@@H]1[C@@H]2c1ccccc1 | -70* | 16% | 1% | -27% | / | /
O=C1N=C(N2CCOCC2)S/C1=C/c1ccc(-c2ccc(F)cc2)o1 | -4 | 7% | -4% | -16% | -27% | -4%
CC(C)(C)n1ncc2c(=O)n(Cc3cccc(Cn4cnc5c(cnn5C(C)(C)C)c4=O)c3F)cnc21 | -88* | / | 0% | 11µM* | / | /
O=C(CSc1nc(=O)n2ccccc2n1)NCc1ccc2c(c1)OCO2 | -35 | -13% | 8% | 3% | -14% | /
O=C(CSc1ccccn1)Nc1nonc1[N+](=O)[O-] | 54 | ? | -20% | 32µM* | 7.1µM* | /
COc1ccccc1C(c1nnnn1C(C)(C)C)N1CCN(C(=O)c2ccco2)CC1 (stereo unspecified) | -17 | 23% | -4% | -25% | -8% | 2%
NC(C(=O)O)C(O)c1ccc(O)c(O)c1 (stereo unspecified) | / | / | -4% | / | / | /
CCC(C)(C)n1nnnc1C(c1cc2ccc(OC)cc2[nH]c1=O)N1CCc2ccccc2C1 (stereo unspecified) | -75* | -3% | -22% | -12% | ? | -29%
CCOc1ccc(CCNc2nc3c(c(=O)n(C)c(=O)n3C)n2CC)cc1OCC | -97* | 8% | 0% | -25% | -4% | 1%
Cc1cnc(-n2ncc(C(=O)NCCCc3ccncc3)c2C)nc1-c1ccc(F)cc1 | / | / | / | 3% | / | /
CCOc1ccc(NC(=O)CCS(=O)(=O)c2cccc3nonc23)cc1 | 10 | / | 1% | -23% | 0% | /
Cc1ccccc1Nc1nnc(-c2ccc(C)c(S(=O)(=O)N3CCOCC3)c2)c2ccccc12 | -9 | / | -3% | ? | -1% | /
SMILES | HCMV antiviral | RE007 growth inh | Tb PYK inh | FMDV antiviral | Sm TGR inh | FBPA Giardia inh
O=C(N/N=C/c1cccc(F)c1)c1ccc(Cl)cc1 | -31 | 3% | -4% | 49% | -10% | 0%
O=C(O)c1ccc(NS(=O)(=O)c2ccc3c(c2)C2C=CCC2C(c2ccccc2F)N3)cc1 (stereo unspecified) | -4 | 23% | ? | 5% | 28µM* | -21%
Cc1ccc(S(=O)(=O)N2CCCC2C(=O)OCc2ccco2)cc1 (stereo unspecified) | / | -12% | -13% | 3% | 4.5µM* | 2%
Cc1ccccc1C(=O)Nc1ccc(C(=O)N/N=C/c2ccncc2)cc1 | -29 | 3% | -3% | -20% | ? | -27%
Cc1ccccc1CNC(=O)C(=O)NCC(c1ccco1)S(=O)(=O)c1ccc(F)cc1 (stereo unspecified) | -19 | / | 2% | -29% | 8.9µM* | /
Cc1ccc(C)c(-n2c(-c3cccnc3)n[nH]c2=S)c1 | ? | 9% | ? | -14% | / | ?
O=C(CF)NC(NC(=S)Nc1ccccc1O)C(Cl)(Cl)Cl (stereo unspecified) | -66* | -16% | -11% | 14% | -13% | 0%
CN(C)/C=C(/C(=O)c1ccc(Cl)cc1)S(C)(=O)=O | -103* | -3% | -1% | -6% | 5% | 2%
Cc1cccc(N(CC(=O)N(C)Cc2ccccc2)S(=O)(=O)c2ccccc2)c1C | -63* | / | 2% | -5% | 9% | /
COc1ccccc1N1CCN(C(=O)C(F)F)CC1 | -38 | -5% | 1% | 6% | 20%[11.4 µM] | 1%
O=C(O)c1cc(-c2ccc(/C=C3/SC(=S)N(Cc4ccccc4)C3=O)o2)ccc1Cl | -28 | 3% | -13% | 3% | 25µM* | ?
N#CCCn1cc(/C=N/O)c(-c2ccccc2)n1 | -8 | -1% | -4% | 8% | 0% | 2%
C[C@H]1COc2cc(N3CCOCC3)ccc2S(=O)(=O)N1 | 9 | / | / | / | / | /
O=C(Cc1ccccc1[N+](=O)[O-])c1ccccc1 | -6 | / | / | / | / | /
Nn1c(Cc2ccccc2)n[nH]c1=S | -25 | 8% | -24% | 7% | -1% | -16%
Cc1ccc(C)n1C1C(=O)N(Cc2ccc(C(F)(F)F)cc2)c2ccccc21 (stereo unspecified) | 30 | / | / | / | / | /
COc1ccc2c(c1OC)CN1CCc3cc4c(cc3C1C2)OCO4 (stereo unspecified) | -87* | -12% | 2% | ? | -4% | -7%
CCn1c([N+](=O)[O-])nc2c1c(=O)[nH]c(=O)n2C | -98* | 3% | 2% | ? | 25µM* | 13µM*
OC(CNCC(c1ccc(Cl)cc1Cl)c1c[nH]c2ccccc12)c1ccccc1 (stereo unspecified) | -108* | -26% | -18% | ? | 11% | -5%
Cc1ccc(C(C#N)c2ccc(C(=O)c3ccc(F)cc3)cc2)cc1 (stereo unspecified) | -78* | -2% | 9% | -22% | 3% | -1%
CC(=O)Nc1ccccc1OCC(=O)N(Cc1ccccc1)C(C)C | -77* | -2% | -8% | ? | 1% | 6%
